Laboratory results published in the supplement of paper PMC11732987, “Enantioselective OTUD7B fragment discovery through chemoproteomics screening and high-throughput optimisation” (Communications Chemistry, 2025).

Key:
Assay in all cases: log2 ratio of Biotin-Ahx-Ub-VS probe labelling (fragment/DMSO); higher = less target engagement (more negative = stronger competition), active = hit call of the paper (q ≤ 0.05, log2 ratio ≤ -1)
Details in all cases: compound concentration: 200 uM; treatment time: 3 h
USP34 = USP34 (UniProt Q70CQ2)
Chain of USP34 (Q70CQ2 whole entry, the tested form may be a part): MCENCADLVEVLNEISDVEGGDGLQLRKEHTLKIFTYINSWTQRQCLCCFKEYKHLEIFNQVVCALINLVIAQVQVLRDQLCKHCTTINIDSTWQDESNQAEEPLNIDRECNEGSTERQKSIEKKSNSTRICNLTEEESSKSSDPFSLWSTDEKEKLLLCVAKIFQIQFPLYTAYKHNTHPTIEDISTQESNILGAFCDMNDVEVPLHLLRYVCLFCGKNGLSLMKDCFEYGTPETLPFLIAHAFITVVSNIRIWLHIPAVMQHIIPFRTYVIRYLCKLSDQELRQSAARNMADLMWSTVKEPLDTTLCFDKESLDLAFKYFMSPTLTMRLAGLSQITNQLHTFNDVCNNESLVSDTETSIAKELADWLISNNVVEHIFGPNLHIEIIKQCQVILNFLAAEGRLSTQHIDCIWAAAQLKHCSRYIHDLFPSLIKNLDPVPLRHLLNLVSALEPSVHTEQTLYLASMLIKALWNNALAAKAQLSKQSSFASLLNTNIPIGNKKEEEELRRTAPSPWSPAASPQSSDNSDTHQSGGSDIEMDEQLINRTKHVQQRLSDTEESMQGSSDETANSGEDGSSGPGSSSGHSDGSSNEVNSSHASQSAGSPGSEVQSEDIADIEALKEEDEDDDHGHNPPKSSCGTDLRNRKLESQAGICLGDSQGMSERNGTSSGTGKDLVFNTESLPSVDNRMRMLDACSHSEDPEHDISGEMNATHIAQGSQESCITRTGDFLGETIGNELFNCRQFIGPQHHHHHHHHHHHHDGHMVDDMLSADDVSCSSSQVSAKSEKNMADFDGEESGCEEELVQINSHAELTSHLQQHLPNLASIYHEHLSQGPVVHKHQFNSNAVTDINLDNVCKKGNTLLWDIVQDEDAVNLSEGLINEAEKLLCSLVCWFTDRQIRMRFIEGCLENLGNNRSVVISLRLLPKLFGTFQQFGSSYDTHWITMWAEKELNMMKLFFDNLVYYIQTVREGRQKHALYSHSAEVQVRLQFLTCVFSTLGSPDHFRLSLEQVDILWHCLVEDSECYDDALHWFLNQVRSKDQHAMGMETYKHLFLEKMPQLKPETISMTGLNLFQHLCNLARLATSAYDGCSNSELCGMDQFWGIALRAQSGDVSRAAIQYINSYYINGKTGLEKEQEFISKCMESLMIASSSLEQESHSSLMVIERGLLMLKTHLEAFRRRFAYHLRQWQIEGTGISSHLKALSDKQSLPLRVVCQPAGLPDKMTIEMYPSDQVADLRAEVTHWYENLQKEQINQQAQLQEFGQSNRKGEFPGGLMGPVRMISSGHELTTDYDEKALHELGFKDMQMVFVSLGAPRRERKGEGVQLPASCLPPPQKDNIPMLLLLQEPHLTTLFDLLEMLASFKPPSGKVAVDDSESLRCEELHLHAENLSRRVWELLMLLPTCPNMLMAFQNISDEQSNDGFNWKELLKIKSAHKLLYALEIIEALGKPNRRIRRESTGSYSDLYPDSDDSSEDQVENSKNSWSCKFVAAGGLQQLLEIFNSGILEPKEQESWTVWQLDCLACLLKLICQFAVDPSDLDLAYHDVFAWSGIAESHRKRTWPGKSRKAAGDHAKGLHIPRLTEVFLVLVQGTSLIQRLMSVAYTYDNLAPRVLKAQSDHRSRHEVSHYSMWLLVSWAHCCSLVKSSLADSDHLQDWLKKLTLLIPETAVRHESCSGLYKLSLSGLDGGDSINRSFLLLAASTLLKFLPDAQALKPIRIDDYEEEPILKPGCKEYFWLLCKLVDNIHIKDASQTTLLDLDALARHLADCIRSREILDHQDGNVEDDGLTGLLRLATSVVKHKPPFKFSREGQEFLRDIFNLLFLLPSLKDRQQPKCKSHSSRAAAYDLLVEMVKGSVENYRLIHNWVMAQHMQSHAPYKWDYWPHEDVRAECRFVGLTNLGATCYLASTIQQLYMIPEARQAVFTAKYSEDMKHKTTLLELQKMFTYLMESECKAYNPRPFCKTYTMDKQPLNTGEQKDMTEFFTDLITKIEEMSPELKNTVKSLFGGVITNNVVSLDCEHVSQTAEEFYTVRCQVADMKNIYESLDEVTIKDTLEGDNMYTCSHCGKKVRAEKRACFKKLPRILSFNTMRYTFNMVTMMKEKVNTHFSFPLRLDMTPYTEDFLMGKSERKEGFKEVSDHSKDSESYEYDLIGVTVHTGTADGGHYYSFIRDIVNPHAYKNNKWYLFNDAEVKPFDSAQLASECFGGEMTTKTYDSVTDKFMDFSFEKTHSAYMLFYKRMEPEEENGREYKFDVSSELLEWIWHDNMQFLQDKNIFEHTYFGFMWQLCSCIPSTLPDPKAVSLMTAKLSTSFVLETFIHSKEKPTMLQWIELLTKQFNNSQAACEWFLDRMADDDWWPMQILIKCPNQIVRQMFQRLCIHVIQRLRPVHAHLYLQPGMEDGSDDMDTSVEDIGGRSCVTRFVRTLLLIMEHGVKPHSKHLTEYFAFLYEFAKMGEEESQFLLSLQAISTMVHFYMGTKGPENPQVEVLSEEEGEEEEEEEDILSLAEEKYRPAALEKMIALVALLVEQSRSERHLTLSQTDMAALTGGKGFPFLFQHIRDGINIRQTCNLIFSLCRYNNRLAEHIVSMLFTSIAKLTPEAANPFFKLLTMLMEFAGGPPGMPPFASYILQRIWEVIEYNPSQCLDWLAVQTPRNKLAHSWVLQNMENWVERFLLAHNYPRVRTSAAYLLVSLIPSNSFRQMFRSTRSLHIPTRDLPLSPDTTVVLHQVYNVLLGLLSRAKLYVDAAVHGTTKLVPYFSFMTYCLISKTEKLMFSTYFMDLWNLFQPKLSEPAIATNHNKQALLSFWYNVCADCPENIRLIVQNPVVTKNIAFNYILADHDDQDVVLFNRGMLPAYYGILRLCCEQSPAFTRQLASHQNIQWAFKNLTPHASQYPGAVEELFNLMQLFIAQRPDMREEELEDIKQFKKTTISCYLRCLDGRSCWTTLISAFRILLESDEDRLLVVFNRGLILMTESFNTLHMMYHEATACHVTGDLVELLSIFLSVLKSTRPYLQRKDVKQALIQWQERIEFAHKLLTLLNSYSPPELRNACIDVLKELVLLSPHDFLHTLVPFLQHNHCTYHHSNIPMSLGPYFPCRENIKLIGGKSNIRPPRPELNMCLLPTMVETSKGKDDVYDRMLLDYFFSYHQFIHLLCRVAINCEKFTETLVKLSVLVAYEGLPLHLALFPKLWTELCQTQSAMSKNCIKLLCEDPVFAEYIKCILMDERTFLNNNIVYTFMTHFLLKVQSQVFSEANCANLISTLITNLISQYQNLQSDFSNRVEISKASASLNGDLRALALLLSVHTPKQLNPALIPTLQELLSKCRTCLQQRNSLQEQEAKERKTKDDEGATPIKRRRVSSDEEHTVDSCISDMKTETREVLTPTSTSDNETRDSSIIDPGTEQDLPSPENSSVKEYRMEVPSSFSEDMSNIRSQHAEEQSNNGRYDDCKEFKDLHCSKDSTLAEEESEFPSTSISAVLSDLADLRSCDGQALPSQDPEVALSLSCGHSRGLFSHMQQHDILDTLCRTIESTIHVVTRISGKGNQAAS
In short: (§1)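 Average log2 ratios of fragment over vehicle were obtained by unpaired t-test from global-median-normalised Spectronaut label-free quantities. Proteins with ≥2 unique peptides were included. HEK293T lysate (495 µg per sample) was treated in triplicate with fragment at 200 µM or vehicle for 3 h, then with Biotin-Ahx-Ub-VS at 0.5 µM final for 1 h, and labelled DUBs were NeutrAvidin-enriched and run by diaPASEF LC-MS/MS.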

USP36 = target: T1, USP36 (UniProt Q9P275)
T1 sequence (whole entry): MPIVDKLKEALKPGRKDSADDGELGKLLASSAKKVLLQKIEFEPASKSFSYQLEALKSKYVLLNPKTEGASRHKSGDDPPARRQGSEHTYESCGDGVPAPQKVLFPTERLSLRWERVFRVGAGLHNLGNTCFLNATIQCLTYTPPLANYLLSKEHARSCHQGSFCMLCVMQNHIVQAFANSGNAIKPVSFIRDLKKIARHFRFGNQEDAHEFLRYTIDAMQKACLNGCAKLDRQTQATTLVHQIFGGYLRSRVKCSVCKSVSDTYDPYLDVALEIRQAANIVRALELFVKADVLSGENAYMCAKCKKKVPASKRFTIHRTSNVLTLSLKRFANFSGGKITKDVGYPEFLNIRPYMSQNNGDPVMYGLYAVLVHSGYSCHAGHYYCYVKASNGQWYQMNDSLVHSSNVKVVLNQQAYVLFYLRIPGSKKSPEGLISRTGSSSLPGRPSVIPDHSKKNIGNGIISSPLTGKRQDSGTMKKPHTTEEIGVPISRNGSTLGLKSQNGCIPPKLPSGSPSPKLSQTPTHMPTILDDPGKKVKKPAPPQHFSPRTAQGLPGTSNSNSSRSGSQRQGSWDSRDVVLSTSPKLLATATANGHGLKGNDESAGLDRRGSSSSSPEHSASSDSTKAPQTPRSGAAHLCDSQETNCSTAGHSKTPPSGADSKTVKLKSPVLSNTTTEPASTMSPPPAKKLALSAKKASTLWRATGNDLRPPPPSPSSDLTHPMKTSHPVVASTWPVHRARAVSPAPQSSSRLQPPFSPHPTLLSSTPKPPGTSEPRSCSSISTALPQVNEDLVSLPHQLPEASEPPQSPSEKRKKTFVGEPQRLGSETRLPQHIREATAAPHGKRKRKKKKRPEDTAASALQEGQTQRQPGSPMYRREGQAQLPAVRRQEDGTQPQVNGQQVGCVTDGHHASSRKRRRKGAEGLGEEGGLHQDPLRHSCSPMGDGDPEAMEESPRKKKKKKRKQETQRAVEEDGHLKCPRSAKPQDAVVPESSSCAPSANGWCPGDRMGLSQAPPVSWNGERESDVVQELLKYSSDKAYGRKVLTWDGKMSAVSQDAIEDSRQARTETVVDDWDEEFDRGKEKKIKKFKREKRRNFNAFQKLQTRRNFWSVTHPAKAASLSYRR
In short: as §1

USP38 = target: T2, USP38 (UniProt Q8NB14)
T2 sequence (whole entry): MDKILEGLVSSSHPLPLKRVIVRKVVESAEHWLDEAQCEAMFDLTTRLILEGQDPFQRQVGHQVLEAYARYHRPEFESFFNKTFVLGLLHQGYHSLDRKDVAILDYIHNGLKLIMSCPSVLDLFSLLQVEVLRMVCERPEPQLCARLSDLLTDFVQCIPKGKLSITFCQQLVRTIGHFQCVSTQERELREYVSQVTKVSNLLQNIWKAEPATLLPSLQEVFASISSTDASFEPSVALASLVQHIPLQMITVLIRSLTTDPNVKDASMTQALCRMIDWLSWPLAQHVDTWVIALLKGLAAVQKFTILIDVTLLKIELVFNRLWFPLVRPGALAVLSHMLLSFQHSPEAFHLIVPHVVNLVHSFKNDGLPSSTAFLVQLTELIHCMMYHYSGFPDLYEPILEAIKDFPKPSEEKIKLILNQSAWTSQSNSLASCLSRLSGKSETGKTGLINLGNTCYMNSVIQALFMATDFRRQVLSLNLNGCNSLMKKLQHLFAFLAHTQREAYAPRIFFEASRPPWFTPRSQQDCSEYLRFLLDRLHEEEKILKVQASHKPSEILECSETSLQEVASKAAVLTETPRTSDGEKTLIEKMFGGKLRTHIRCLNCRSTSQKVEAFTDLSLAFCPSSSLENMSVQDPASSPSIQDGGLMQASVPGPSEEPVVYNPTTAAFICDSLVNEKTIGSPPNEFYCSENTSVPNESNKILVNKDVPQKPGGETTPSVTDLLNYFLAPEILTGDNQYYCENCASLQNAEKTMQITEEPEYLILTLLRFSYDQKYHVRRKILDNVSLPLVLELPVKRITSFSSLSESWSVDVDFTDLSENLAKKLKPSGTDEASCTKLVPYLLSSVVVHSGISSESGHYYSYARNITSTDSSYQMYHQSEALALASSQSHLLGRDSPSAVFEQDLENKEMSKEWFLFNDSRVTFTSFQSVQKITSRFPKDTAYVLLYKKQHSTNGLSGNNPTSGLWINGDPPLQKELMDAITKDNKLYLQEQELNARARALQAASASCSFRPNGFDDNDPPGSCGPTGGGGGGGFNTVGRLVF
In short: as §1

USP39 = target: T3, USP39 (UniProt Q53GS9)
T3 sequence (whole entry): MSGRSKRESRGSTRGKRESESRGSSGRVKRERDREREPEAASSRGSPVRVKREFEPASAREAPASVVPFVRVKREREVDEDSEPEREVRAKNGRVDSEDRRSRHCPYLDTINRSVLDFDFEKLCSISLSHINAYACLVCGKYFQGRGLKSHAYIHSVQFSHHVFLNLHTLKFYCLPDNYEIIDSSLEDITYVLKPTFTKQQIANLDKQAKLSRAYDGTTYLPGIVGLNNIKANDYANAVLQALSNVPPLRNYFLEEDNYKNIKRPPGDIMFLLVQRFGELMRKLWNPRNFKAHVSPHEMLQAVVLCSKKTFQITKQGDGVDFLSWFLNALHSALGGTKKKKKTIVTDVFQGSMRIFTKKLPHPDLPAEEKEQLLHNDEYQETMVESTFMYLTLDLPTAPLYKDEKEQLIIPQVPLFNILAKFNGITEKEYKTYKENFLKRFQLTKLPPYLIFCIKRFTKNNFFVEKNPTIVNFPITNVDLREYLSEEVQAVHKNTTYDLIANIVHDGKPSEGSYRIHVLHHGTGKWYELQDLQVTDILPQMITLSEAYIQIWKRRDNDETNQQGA
In short: as §1

USP4 = target: T4, USP4 (UniProt Q13107)
T4 sequence (whole entry): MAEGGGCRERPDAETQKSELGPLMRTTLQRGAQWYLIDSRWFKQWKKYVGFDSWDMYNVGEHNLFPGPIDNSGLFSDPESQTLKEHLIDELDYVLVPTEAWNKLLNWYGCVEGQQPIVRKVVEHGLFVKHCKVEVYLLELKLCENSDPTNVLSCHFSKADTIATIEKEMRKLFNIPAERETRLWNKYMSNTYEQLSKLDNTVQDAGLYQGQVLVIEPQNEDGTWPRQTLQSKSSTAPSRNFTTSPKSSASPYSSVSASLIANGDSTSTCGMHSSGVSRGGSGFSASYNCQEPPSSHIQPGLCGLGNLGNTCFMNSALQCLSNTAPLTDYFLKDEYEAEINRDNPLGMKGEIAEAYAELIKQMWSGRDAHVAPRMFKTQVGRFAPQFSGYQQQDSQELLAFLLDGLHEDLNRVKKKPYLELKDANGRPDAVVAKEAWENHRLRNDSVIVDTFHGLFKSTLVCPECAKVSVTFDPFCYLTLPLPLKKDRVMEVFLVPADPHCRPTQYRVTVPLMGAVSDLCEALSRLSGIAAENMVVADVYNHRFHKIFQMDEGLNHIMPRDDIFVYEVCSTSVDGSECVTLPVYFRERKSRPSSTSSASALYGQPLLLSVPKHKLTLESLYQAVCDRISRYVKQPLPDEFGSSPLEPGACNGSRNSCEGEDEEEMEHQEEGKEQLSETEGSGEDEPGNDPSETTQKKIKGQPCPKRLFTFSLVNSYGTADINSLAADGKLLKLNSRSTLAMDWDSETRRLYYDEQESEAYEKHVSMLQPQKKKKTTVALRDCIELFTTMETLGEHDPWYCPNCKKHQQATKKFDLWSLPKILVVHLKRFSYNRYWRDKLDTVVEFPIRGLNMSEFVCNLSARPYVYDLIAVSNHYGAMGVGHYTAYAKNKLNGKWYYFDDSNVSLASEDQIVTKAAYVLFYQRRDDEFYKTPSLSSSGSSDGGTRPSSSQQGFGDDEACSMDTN
In short: as §1

Measured: log2 ratio of Biotin-Ahx-Ub-VS probe labelling

Cc1cccn2cc(CCNC(=O)CCl)nc12.Cl
inactive: USP34 -0.083 | USP36 -0.0485 | USP38 -0.247 | USP39 -0.319 | USP4 -0.12
